According to PubChem BioAssay (NCI):
The panel holds about 83,000 compounds, 20% with a hit somewhere; the sample as a whole holds those more often.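 96-well plates, one dose, 48 hours. Percent growth reported; active if below 10.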 Values without a mark were called inactive. Activity calls are given as the source filed them.

System: MDA-MB-468 breast
Assay: NCI-60 one-dose screen, 48 h (100 = growth as untreated, 0 = no growth, -100 = all killed)
Conditions: 10 µM unless noted

How did the growth turn out when `O=C(Nc1nc2ccc(C(F)(F)F)cc2s1)c1cc(Cl)ccc1O` was run?
The growth was -1.49% (active).

Which growth does the source give for `O=C(N/N=C/c1ccc(Oc2ccccc2)cc1)c1cnn2c1NC(c1ccccc1)C2` (stereo not given) here?
Its growth is 30.2%.

How did the growth turn out when `CCOC(=O)c1nc(Nc2cc(C)[nH]n2)c2ccccc2n1` was run?
Its growth is 54.9%.

For `CC(=O)Nc1ccc(C(=O)CCl)cc1`, which growth is on record?
The growth was 8.65% (active).

How did the growth turn out when `CCNc1nc(-c2ccc(Cl)c(OC)c2)c(-c2ccnc(NCCCNS(=O)(=O)c3ccc(Cl)cc3)n2)s1` was run?
Its growth is 63.3%.

With `O=C1OCC2=C1C(c1cccc(C(F)(F)F)c1)c1cc3c(cc1N2CCO)CCC3` (stereo not given) as the compound, how does the growth read?
The growth was -1.26% (active).

Which growth does the source give for `COC(=O)[C@]12CC[C@@H](C)[C@H](C)[C@@H]1C1=CC[C@@H]3[C@@]4(C)C[C@@H](O)OC[C@](C)(C=O)C4C(=O)C[C@@]3(C)[C@]1(C)CC2` (stereo not given in full) here?
The growth was -0.84% (active).

With `COc1cc2c(c(OC)c1O)C(=O)C(OC)C(c1ccc(O)c(O)c1)O2` (stereo not given) as the compound, how does the growth read?
The growth was 7.99% (active).

With `Oc1ccc(/C=N\Nc2ccccn2)c(O)c1` as the compound, how does the growth read?
The growth was 9.5% (active).

`O=C(CSc1nnc(-c2ccc(Cl)cc2)n1-c1ccccc1)Nc1ccc(Cl)cc1` was tested. Which growth did it give?
The growth was 4.06% (active).

With `O=C1c2ccccc2C(=O)N1OCc1ccccc1` as the compound, how does the growth read?
The growth was 125%.

With `CCOC(=O)c1c(-c2cc(OC)c(OC)c(OC)c2)csc1N` as the compound, how does the growth read?
The growth was 50%.

`COC(=O)Nc1nc2ccc(C(=O)c3cccs3)cc2[nH]1` was tested. Which growth did it give?
The growth was 5.96% (active).

`O=C(CSc1nnc(-c2ccccc2)o1)Nc1ccc(C(=O)/C=C/c2ccccc2)cc1` was tested. Which growth did it give?
The growth was 58.3%.

How did the growth turn out when `C=C1C(=O)O[C@H]2[C@H]1CC/C(Cn1cc(-c3ccc(N)cc3)nn1)=C\CC[C@@]1(C)O[C@@H]21` was run?
Its growth is -44.8% (active).
